Source: PubChem
An excerpt weighted towards active compounds, which were near 21% of everything screened.
Pf growth 96h – P. falciparum growth inhibition at 96 hours; AID 504834; hit rate 6.9% among 320,000; Potency, µM (series often up to 28.7 µM), for the others: top-dose activity change, negative = inhibition, most hits filed as inhibitors; P. falciparum luciferase reporter growth, 96 h; also: potency is read from the fitted curve at half-maximal effect; % is scaled to controls: 0 for no effect and ±100 for the full control effect
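Plates of compound plus infected erythrocytes (2% hematocrit, 0.05% parasitemia final) incubate 96 hours, 37 C, 5% CO2. Detection reagent added; reduced luminescence from the parasites' luciferase reporter flags inhibition.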
Cycloheximide cs – affects cycloheximide protein synthesis inhibition readout, counter-screen; cell reporter, cycloheximide protein synthesis inhibition counterscreen; max response, %; hit rate 12% among 300,000; in the data active = max response mostly above about 13%, no sharp cut-off; inactive = mostly below about 14%; also: read at 38.3 µM for the half of the compounds with a filed dose; 0% is about no effect
HCV inh – inhibitors of hepatitis C virus infection. Huh7.5.1 HCVcc-Cre infection, luciferase reporter, 44 h. Potency, µM (titrated, usually from 41.8 µM), without a hit: at the highest dose activity change, negative = inhibition, usual class: inhibitors. hit rate 3.4% among 340,000; also: potency is read from the fitted curve at half-maximal effect; % is scaled to controls: 0 for no effect and ±100 for the full control effect
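Whole-lifecycle infectious HCVcc-Cre system; cells 1,000/well, compound then virus (~0.5 moi) added 4 h after plating, 44 h culture. Luciferase read 15 sec following 15 min substrate incubation, room temp.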
AMA1-RON2 inh – disrupts binding of P. falciparum AMA1 to RON2. AlphaScreen AMA1-biotinylated RON2 peptide binding. hit rate 0.2% among 360,000. Potency, µM (top dose mostly 58.2 µM), for the others: at the top dose activity change, negative = inhibition, hits mostly inhibitors;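 also: potency is read from the fitted curve at half-maximal effect; 0% = vehicle wells and -100% = peptide control; nearly all actives have a fitted effect of over 45% in size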
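AMA1 (3D7) with his tag at 25 nM final met compounds first, then biotinylated RON2 peptide at 25 nM; detection used donor plus acceptor beads, 10 µg/mL apiece, read by AlphaScreen after 30 min at room temperature.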
Pf growth 48h – P. falciparum growth inhibition at 48 hours (one generation); P. falciparum luciferase growth in erythrocytes, 48 h; Potency, µM (highest dose often 28.7 µM), for the others: at the highest dose activity change, negative = inhibition, usual class: inhibitors; hit rate 5.9% among 310,000; also: potency is read from the fitted curve at half-maximal effect; % is scaled to controls: 0 for no effect and ±100 for the full control effect
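In quantitative HTS format, infected erythrocytes bearing luciferase-reporter parasites were treated for a single generation at 37 C. Luminescence after adding detection reagent served as the growth measure.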
Shiga toxin inh – blocks Shiga toxin action in Vero cells; Vero cells, Shiga toxin protein synthesis inhibition reporter; inhibition, % at 38.7 µM; hit rate 9.2% among 290,000; AID 2315; in the data active = inhibition mostly above about 28%, no sharp cut-off; inactive = mostly below about 43%; also: 0% is about no effect
Active calls of the source: *; [ ] = dose if it differs, or a comment. Unless noted, calls follow the shape of the dose curve; as a rule, active = well fitted curve in the direction sought with a large enough effect; inconclusive = small, poorly fitted or top-dose-only effect, or another doubt; inactive = no such curve, though single readings can be large; an effect the other way counts as inactive or inconclusive.

Results for COc1ccc(-c2cc(C(=O)NCCN3CCOCC3)c3ccccc3n2)c(OC)c1 ?
Pf growth 96h: 8%; Cycloheximide cs: 1; HCV inh: 8%; AMA1-RON2 inh: 0%; Pf growth 48h: -26%; Shiga toxin inh: 19

Results for CC(=O)c1ccc(N=Nc2c(C)[nH][nH]c2=O)cc1 ?
HCV inh: 1%; AMA1-RON2 inh: 7%

What do the screens show for `Clc1ccc(OCc2nc(-c3ccncc3)no2)cc1`?
Pf growth 96h: 10µM*; Cycloheximide cs: 31*; HCV inh: inconclusive; AMA1-RON2 inh: -8%; Shiga toxin inh: 36

Results for CC(=O)OCC1O[C@@H](O[C@@H]2C[C@H]3C(C)(C)[C@H](OC(C)=O)CC[C@]3(C)[C@H]3CC[C@]45C[C@]4(CC[C@H]5[C@@H](C)C[C@@H](O)[C@H](O)C(C)(C)O)[C@@]32C)[C@H](O)[C@@H](O)[C@@H]1O (stereo partly specified) ?
Pf growth 96h: 5.9µM*; Cycloheximide cs: -12; HCV inh: -4%[8.37 µM]; Pf growth 48h: 12µM*; Shiga toxin inh: -7

How did CC(C)c1cc(CN2C(C)COCC2C)cc(C(C)C)c1O (stereo unspecified) do in these assays?
HCV inh: 2%; AMA1-RON2 inh: -10%

Results for O=[N+]([O-])c1cccc(-c2nc(-c3cccs3)c(-c3cccs3)[nH]2)c1 ?
Pf growth 96h: inconclusive; Cycloheximide cs: -2; HCV inh: 13µM*; AMA1-RON2 inh: -2%; Pf growth 48h: inconclusive; Shiga toxin inh: -6

What do the screens show for `COC(=O)c1ccccc1NC(=S)N(Cc1ccc2c(c1)OCO2)Cc1cc2ccc(OC)cc2[nH]c1=O`?
Pf growth 96h: 34%; Cycloheximide cs: -1; HCV inh: inconclusive; AMA1-RON2 inh: -5%; Pf growth 48h: 9.3µM*; Shiga toxin inh: -10

Results for COC(=O)C1=C(N)Oc2cc(C)n(CCc3ccccc3)c(=O)c2C1c1cccnc1 (stereo unspecified) ?
Pf growth 96h: inconclusive; Cycloheximide cs: -8; HCV inh: inconclusive; AMA1-RON2 inh: -15%; Pf growth 48h: 10µM*; Shiga toxin inh: -21

What do the screens show for `Cc1cc(C)c(C)c(S(=O)(=O)N2CCN(CC(=O)c3c(N)n(Cc4ccccc4)c(=O)n(C)c3=O)CC2)c1C`?
Pf growth 96h: inconclusive; Cycloheximide cs: -2; HCV inh: inconclusive; AMA1-RON2 inh: 0%; Pf growth 48h: 5.9µM*; Shiga toxin inh: 17

Results for Brc1ccc(-n2cnc(-c3ccccc3)c2)cc1 ?
Pf growth 96h: 425%; Cycloheximide cs: 51*; HCV inh: inconclusive; AMA1-RON2 inh: -21%; Pf growth 48h: 181%; Shiga toxin inh: 60*

What do the screens show for `COc1cc2c(cc1OC)CN(C(=O)CSc1ccccc1C)CC2`?
HCV inh: inconclusive; AMA1-RON2 inh: -7%

How did CC(C)(C)c1ccc(C(=O)NNC(=O)c2cccc(Br)c2)cc1 do in these assays?
Pf growth 96h: 20%; Cycloheximide cs: 16*; HCV inh: inconclusive; AMA1-RON2 inh: 4%; Pf growth 48h: 43%; Shiga toxin inh: 27

How did Nn1c(SCC(=O)Nc2ccc(F)cc2F)nnc1C1CCCCC1 do in these assays?
Pf growth 96h: 0%; Cycloheximide cs: 42*; HCV inh: 12%; AMA1-RON2 inh: inconclusive; Pf growth 48h: 37%; Shiga toxin inh: 55*

Results for Clc1ccc(CO/N=C2\CCCc3nonc32)cc1 ?
Pf growth 96h: -10%; Cycloheximide cs: 27*; HCV inh: 0%; AMA1-RON2 inh: 19%; Pf growth 48h: 6%; Shiga toxin inh: 22

Results for CCNc1nc(OC)nc(N2CCC(Cc3ccccc3)CC2)n1 ?
Pf growth 96h: 13µM*; Cycloheximide cs: -1; HCV inh: inconclusive; AMA1-RON2 inh: -1%; Pf growth 48h: -14%; Shiga toxin inh: 4

How did CCNc1nc(NCC)n2c(SCC(=O)Nc3ccccc3Cl)nnc2n1 do in these assays?
Pf growth 96h: inconclusive; HCV inh: inconclusive; AMA1-RON2 inh: -22%; Pf growth 48h: inconclusive

How did CN(C)C=Nc1ncc2c([nH]c3ccccc32)c1C#N do in these assays?
Pf growth 96h: inconclusive; Cycloheximide cs: 50*; HCV inh: inconclusive; AMA1-RON2 inh: -1%; Pf growth 48h: inconclusive; Shiga toxin inh: 36

How did COc1ccccc1C(=O)OCc1nc(N)nc(Nc2ccccc2C)n1 do in these assays?
Pf growth 96h: 60%; Cycloheximide cs: 36*; HCV inh: inconclusive; AMA1-RON2 inh: 12%; Pf growth 48h: 47%; Shiga toxin inh: 43

Results for CC(=O)c1cc2c(cc1NC(=O)CCC1CCCC1)OCO2 ?
Pf growth 96h: inconclusive; Cycloheximide cs: 3; HCV inh: inconclusive; Pf growth 48h: -16%; Shiga toxin inh: -1

How did Cc1cc(Nc2cccc([N+](=O)[O-])c2)c2ccccc2n1 do in these assays?
Pf growth 96h: -24%; Cycloheximide cs: -2; HCV inh: -29%; AMA1-RON2 inh: 8%; Pf growth 48h: inconclusive; Shiga toxin inh: 7

How did O=C(O)CN1C(=O)/C(=C/c2ccc(-c3cccc(Cl)c3)o2)SC1=S do in these assays?
Cycloheximide cs: -4; Shiga toxin inh: -5

What do the screens show for `O=C(NCc1cccnc1)/C(=C\c1ccc(-c2ccc(Br)cc2)o1)S(=O)(=O)c1ccccc1`?
Pf growth 96h: inconclusive; Cycloheximide cs: -12; HCV inh: 11µM*; AMA1-RON2 inh: -16%; Pf growth 48h: inconclusive; Shiga toxin inh: -15

How did CC(C)[C@H](NC(=O)[C@@H]1Cc2ccccc2CN1C(=O)OC(C)(C)C)C(=O)NCc1ccco1 do in these assays?
Pf growth 96h: inconclusive; Cycloheximide cs: -3; HCV inh: 7%; AMA1-RON2 inh: 2%; Pf growth 48h: inconclusive; Shiga toxin inh: 12

What do the screens show for `Nc1cccc2c1C(=O)N(C(=O)c1ccco1)C2=O`?
Pf growth 96h: 38%; Cycloheximide cs: -3; HCV inh: 8%; AMA1-RON2 inh: 0%; Pf growth 48h: 46%; Shiga toxin inh: 2

What do the screens show for `Cc1ccsc1C1CC(=O)OC2=C1C(=O)CC(C)(C)C2` (stereo unspecified)?
Pf growth 96h: 12%; Cycloheximide cs: 9; Pf growth 48h: -10%; Shiga toxin inh: 10

Results for Oc1ccc(CN2CCc3ccccc3C2)c2cccnc12 ?
Pf growth 96h: 3.7µM*; Cycloheximide cs: 13; HCV inh: 4µM*; AMA1-RON2 inh: -93%; Pf growth 48h: inconclusive; Shiga toxin inh: -7

Results for O=C(O)CCn1c2ccccc2c2nc3ccccc3nc21 ?
Pf growth 96h: -5%; Cycloheximide cs: 19*; HCV inh: 16%; AMA1-RON2 inh: -7%; Pf growth 48h: 111%; Shiga toxin inh: 58*
